Compound activity as filed in PubChem.
Hits are enriched below; roughly 6.6% of the tested compounds scored in any of these assays.
Beta apoptosis: inhibitors of cytokine-induced beta cell apoptosis, primary screen, luminescence. hit rate 0.8% among 300,000. INS-1E cytokine-induced death, ATP luminescence, 48 h; percent of positive-control rescue, neutral wells zero. protection from apoptosis, % (no concentration beside the values);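 active = Every replicate reaches about 75%, or at least half do and their mean reaches it too, limit read from the data; inconclusive = At least half of replicates reach the limit but their mean does not; inactive = Under half of replicates reach the limit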;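 also: 0% = cytokine-treated negative control wells and 100% = positive control rescue; higher means more ATP so stronger rescue from cytokine killing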
NR3A LBD binder: binders of NR3A ligand-binding domain, primary screen, biophysical, differential scanning fluorimetry, uHTS; Glutamate receptor ionotropic, NMDA 3A (GRIN3A) ligand-binding domain; NR3A LBD differential scanning fluorimetry, Tm shift; 0% = protein alone, 100% = glycine-bound protein; Tm shift relative to glycine control, % at 25 µM; hit rate 2.5% among 340,000;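 active = melting temperature shift of at least 10% of the positive control shift, at one fixed dose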
CSC inhib: cancer stem cell viability inhibitors, primary screen, luminescence | cancer stem cell-like cells viability | inhibition, % at 7.5 µM | hit rate 1.1% among 300,000; in the data active = inhibition above about 75%; inconclusive = no clear call, values can overlap the other calls; tested in HMLE shEcad cells
Gli-Sufu block: Gli-Sufu pathway antagonists, primary screen, luciferase luminescence, Sufu-KO-LIGHT cells, uHTS. Sufu-KO-LIGHT fibroblasts, Gli luciferase reporter luminescence. inhibition, % at 5 µM. hit rate 0.74% among 340,000. AID 588413, 2011;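 active = inhibition above about 55%, limit read from the data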;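 also: 0% = DMSO-treated cells and 100% = wells with medium but no cells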
MPTP inh: mitochondrial permeability transition pore inhibitors, primary screen, biochemical, isolated mouse mitochondria, absorbance | Ca2+ swelling absorbance, 30 min | inhibition, % at 10 µM | hit rate 1.4% among 360,000 | AID 602449, 2012;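 active = inhibition of 50% or more, scaled per plate between neutral and stimulator controls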;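 also: 0% = DMSO wells given calcium and 100% = 1 mM EGTA wells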
Mdm2 MdmX PPI: inhibitors of human Mdm2-MdmX association, primary screen, cell-based, luminescence, split luciferase, SaOS-2, uHTS; Protein Mdm4 (Homo sapiens) + E3 ubiquitin-protein ligase Mdm2 (Homo sapiens), …; SaOS-2 split-luciferase Mdm2/MdmX complementation; inhibition, % at 8 µM; hit rate 3% among 330,000;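 active = inhibition of at least 50% at 8 µM in the primary screen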
Target sequence (O15151 whole entry, looked up): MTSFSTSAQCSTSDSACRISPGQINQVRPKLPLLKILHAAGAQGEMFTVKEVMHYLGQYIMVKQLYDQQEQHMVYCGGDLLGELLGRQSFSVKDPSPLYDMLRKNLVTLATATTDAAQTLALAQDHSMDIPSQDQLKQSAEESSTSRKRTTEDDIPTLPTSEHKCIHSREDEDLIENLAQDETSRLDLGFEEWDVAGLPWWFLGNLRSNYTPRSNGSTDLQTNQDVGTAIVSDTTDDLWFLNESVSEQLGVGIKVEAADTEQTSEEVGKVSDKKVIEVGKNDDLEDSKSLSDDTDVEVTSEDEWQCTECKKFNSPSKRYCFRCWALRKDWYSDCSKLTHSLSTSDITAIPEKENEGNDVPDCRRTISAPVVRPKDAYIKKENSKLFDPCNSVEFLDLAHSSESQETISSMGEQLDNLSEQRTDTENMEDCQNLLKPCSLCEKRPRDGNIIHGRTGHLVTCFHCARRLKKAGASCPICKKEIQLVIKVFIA
Target sequence (Q00987 whole entry, looked up): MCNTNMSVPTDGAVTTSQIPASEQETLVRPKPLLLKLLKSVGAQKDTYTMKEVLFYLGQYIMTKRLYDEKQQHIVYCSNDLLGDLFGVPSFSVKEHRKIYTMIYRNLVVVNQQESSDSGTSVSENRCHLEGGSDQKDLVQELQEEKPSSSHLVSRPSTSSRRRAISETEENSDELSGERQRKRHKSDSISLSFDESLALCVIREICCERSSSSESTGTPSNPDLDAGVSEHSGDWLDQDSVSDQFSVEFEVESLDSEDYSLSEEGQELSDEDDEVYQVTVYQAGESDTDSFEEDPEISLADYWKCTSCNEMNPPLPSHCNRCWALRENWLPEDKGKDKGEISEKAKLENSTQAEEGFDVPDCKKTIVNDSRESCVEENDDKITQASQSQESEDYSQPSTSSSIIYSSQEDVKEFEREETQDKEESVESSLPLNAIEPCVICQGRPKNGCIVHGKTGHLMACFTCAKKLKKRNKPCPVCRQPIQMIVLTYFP
Mdm2-MdmX conf: Mdm2-MdmX complex disruptors, retested hits, confirmation, luminescence, single concentration; inhibition, % at 8 µM; shares compounds with Mdm2 MdmX PPI; AID 489028, 2010; Mdm2-MdmX binding, luminescent assay; hit rate 55% among 10,000; in the data active = inhibition above about 40%
FLuc counter: full-length luciferase signal inhibition, confirmation, counter-screen for Mdm2/MdmX interaction inhibitor project, cell-based, single concentration, SaOS-2. inhibition, % at 8 µM. shares compounds with Mdm2 MdmX PPI. AID 504607, 2011. hit rate 77% among 6,200. SaOS-2 full-length luciferase counterscreen, luminescence;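 active = mean inhibition at 8 µM reaching about 37%, which flags the compound as non-specific, limit read from the data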;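 also: p53-null SaOS-2 cells with luciferase driven by a doxycycline-inducible promoter; compound on cells about two nights before reading with doxycycline added after day one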
* marks the source's active call; other numbers are inactive results; ? = inconclusive; / = no result shown.

SMILES | Beta apoptosis | NR3A LBD binder | CSC inhib | Gli-Sufu block | MPTP inh | Mdm2 MdmX PPI | Mdm2-MdmX conf | FLuc counter
Cc1ccc(N=C2NC(=O)/C(=C\c3ccco3)S2)cc1 | -1.4 | -7.4 | -16.8 | -15.1 | 2.9 | -77.7 | / | /
COc1cccc(/C=C2\SC(=S)N(CCC(=O)NNC(=O)c3ccccc3OC)C2=O)c1 | -5.2 | -3.4 | 12.2 | -13.3 | 2.3 | 8.1 | / | /
COC(=O)c1ccc2nc(C)cc(Nc3ccccc3C)c2c1 | 5.5 | 0.4 | -10.9 | 10.5 | 0.0 | 10.7 | / | /
Cc1cccc(N2CCN(Cc3cn(C)nc3-c3ccccc3F)CC2)n1 | 26.3 | -0.1 | 50.6 | 15.7 | 1.5 | 54.8* | 69.7* | 49.4*
COc1ccc(CN2CCC(N(CCc3ccccc3)Cc3ccccc3)CC2)c(OC)c1 | 20.2 | -4.5 | ? | 24.1 | 5.9 | 86.2* | 30.7 | /
COc1ccc(CNC(=O)Cn2ncn3c(cc4ccccc43)c2=O)cc1 | -3.9 | -0.9 | -6.2 | -7.9 | 0.6 | 67.0* | 11.0 | /
COC(=O)c1ccc(NC(=O)CN2CCC(NC(=O)c3ccccc3F)CC2)cc1 | / | / | / | / | -1.0 | / | / | /
CCOC(=O)c1cnc(SCC(=O)Nc2sc(C)c(C)c2C#N)nc1N | / | 2.5 | -5.1 | 8.4 | -0.2 | 72.2* | 7.0 | /
Cc1noc(C)c1COc1cccc(C(=O)OCC(=O)N2CC(=O)Nc3ccccc32)c1 | 15.8 | 0.8 | 53.9 | 3.4 | 0.8 | 50.4* | 67.0* | 58.7*
CCOc1ccc2nc(SC3CC(=O)N(c4ccc(OC)cc4)C3=O)sc2c1 (stereo not given) | -7.5 | -14.8 | -5.0 | -34.2 | 4.8 | 65.6* | -27.7 | /
CCN(Cc1ccccc1)S(=O)(=O)c1ccc(C(=O)N(CCCN(C)C)c2nc3cc(C)cc(C)c3s2)cc1 | / | 0.5 | 101.5* | 24.5 | 46.1 | 97.7* | 54.6* | 67.5*
Brc1ccc2ncnc(Nc3ccc(N4CCOCC4)cc3)c2c1 | -9.3 | -0.8 | -2.8 | -19.1 | 0.8 | 62.0* | 65.5* | 25.5
C[C@@H]1CN([C@@H](C)CO)C(=O)c2cc(Br)cnc2O[C@H]1CN(C)S(=O)(=O)c1cccs1 | / | / | / | / | 0.2 | / | / | /
COc1ccc(-n2c(C)cc(C(=O)CN3C(=O)NC4(CCCc5sccc54)C3=O)c2C)cc1 (stereo not given) | 40.0 | -1.7 | 24.8 | 15.2 | 6.0 | 43.8 | / | /
Cc1ccc(OCc2ccc(C(=O)Nc3cc(C)on3)o2)c([N+](=O)[O-])c1 | 2.4 | -0.5 | -0.6 | -0.4 | 0.8 | -2.4 | / | /
COc1ccc(-c2nc(SCC(=O)Nc3c(F)cccc3F)n[nH]2)cc1 | 3.1 | -6.5 | -12.1 | -2.9 | 0.6 | 12.9 | / | /
C=CCNC(=S)Nc1sc2c(c1C(N)=O)CCCC2 | 0.9 | -1.0 | 21.1 | -5.2 | 1.9 | -23.3 | / | /
Cc1cccc(CNC(=O)c2sc(=O)n(Cc3c(C)cccc3C)c2C)c1 | / | / | / | / | 0.5 | / | / | /
CCOC(=O)c1cccc(NC(=O)c2ccc(NC(=O)c3ccco3)cc2)c1 | 1.8 | 31.1* | -7.0 | 6.8 | -0.4 | 73.0* | 12.7 | /
c1ccc2c(c1)-c1ccccc1C2N1CCOCC1 | / | -8.7 | / | -5.5 | -1.0 | / | / | /
Cc1ccc(NCCCn2ccc(NC(=O)OCc3ccccc3)nc2=O)cc1C | / | 1.2 | / | -3.8 | 0.1 | / | / | /
COc1cc(-c2cc(C(=O)Nc3ccncc3)c3ccccc3n2)cc(OC)c1OC | 18.9 | -2.5 | / | -3.0 | -0.8 | 17.6 | / | /
COc1ccc(COC(=O)CCCN=C2NS(=O)(=O)c3ccccc32)cc1F | / | / | / | / | 2.0 | / | / | /
Oc1[nH]c2ccccc2c1N=Nc1nc(Nc2ccccc2)nc(N2CCOCC2)n1 | 12.2 | -3.3 | 36.8 | 13.3 | 1.1 | 80.3* | 80.6* | 59.2*
CSc1ncccc1C(=O)N1CCC1(C)C(=O)NC(C)C (stereo not given) | / | / | / | / | -1.5 | / | / | /
SMILES | Beta apoptosis | NR3A LBD binder | CSC inhib | Gli-Sufu block | MPTP inh | Mdm2 MdmX PPI | Mdm2-MdmX conf | FLuc counter
Cc1ccccc1-c1nc(CN2CCC(C(=O)NCCCN3CC(C)CC(C)C3)CC2)c(C)o1 (stereo not given) | 4.4 | 1.1 | 2.5 | 12.2 | -5.7 | 78.2* | 95.2* | 25.7
CC(C)C(=O)N1CCCC1(C)C(=O)Nc1ccc2c(c1)OCO2 (stereo not given) | / | / | / | / | 2.9 | / | / | /
O=[N+]([O-])c1cccc2c1ccc1ncccc12 | -7.2 | 1.1 | -4.4 | -7.2 | -1.1 | 55.7* | 33.9 | /
Cc1cc(C(=O)N/N=C/c2cc(Br)ccc2OC(=O)c2ccccc2)n[nH]1 | 100.1* | -0.4 | 61.0 | -21.6 | -0.3 | 51.2* | 39.4 | 18.9
O=C(N/N=C/c1ccccc1)c1ccco1 | 3.5 | -0.8 | 9.7 | -20.1 | -1.3 | 17.6 | / | /
Cn1c(/C(C#N)=C(\O)c2ccc([N+](=O)[O-])cc2)nc2ccccc21 | -0.9 | -0.9 | -8.5 | -11.6 | -0.2 | 85.7* | 27.2 | /
CCOC(=O)c1c(C)[nH]c(C(=O)OCC(=O)Nc2cc(Cl)ccc2OC)c1C | 4.2 | -4.8 | -6.4 | 4.9 | 2.4 | 27.9 | / | /
CN(CC(=O)Nc1ccc(F)c(F)c1F)C(=O)CC1CCCCC1 | 3.0 | 0.5 | / | -2.1 | 1.4 | 1.9 | / | /
Cc1ccc(C2(C)NC(=O)N(CC(=O)NC3CCCCC3)C2=O)cc1 (stereo not given) | / | 6.1 | / | -10.1 | 0.4 | 20.9 | / | /
Cc1ccc(N(C)S(=O)(=O)c2cccc(C(=O)N(C)Cc3cnn(-c4ccccc4)c3)c2)cc1 | / | -3.1 | / | 23.3 | 7.6 | 66.4* | 47.2* | 96.4*
Cc1ccc(C(=O)N2CC(=O)NC(=O)C2)cc1 | -4.0 | 0.3 | -2.1 | -25.4 | 0.7 | 28.0 | / | /
C/C(CC(C)(C)C1CCCCC1)=N\NC(N)=S | / | -0.4 | / | 35.9 | 0.2 | 56.2* | 6.5 | /
CCCCn1c(CCC)nc([N+](=O)[O-])c1Sc1ccc(Cl)cn1 | 1.6 | 1.5 | -2.8 | 0.8 | 2.5 | 62.7* | 18.1 | /
CCc1ccc(-c2nc(CN3CCC(C(=O)NCc4ccccc4OC)CC3)c(C)o2)cc1 | 13.5 | -2.6 | 5.5 | -13.4 | 48.5 | 57.0* | 24.9 | /
Cc1ccc(Cn2c(O)c(N=NC(=S)Nc3ccccc3F)c3ccccc32)cc1 | 14.3 | -10.4 | 26.9 | 11.5 | -0.6 | 57.1* | 60.0* | 48.5*
COc1ccccc1N1CCN(C(=O)c2ccc3c(=O)n(Cc4ccco4)c(=S)[nH]c3c2)CC1 | -3.3 | -3.1 | 4.3 | 17.0 | 6.0 | 19.4 | / | /
